Vif-A3G inh = qHTS for Inhibitors of Vif-A3G Interactions: qHTS. HeLa A3G-eYFP + Vif (tagged APOBEC3G with the HIV-1 protein that degrades it), YFP fluorescence, overnight. Potency, µM (titrated, usually from 46.1 µM), for the others: top-dose activity, negative = active, most hits filed as inhibitors. 0.076% of 410,000 active; further: on the % scale 0 is the no-effect control and ±100 the full control effect; nearly all actives have a fitted effect of over 60% in size
Target sequence (Q9HC16 whole entry, looked up): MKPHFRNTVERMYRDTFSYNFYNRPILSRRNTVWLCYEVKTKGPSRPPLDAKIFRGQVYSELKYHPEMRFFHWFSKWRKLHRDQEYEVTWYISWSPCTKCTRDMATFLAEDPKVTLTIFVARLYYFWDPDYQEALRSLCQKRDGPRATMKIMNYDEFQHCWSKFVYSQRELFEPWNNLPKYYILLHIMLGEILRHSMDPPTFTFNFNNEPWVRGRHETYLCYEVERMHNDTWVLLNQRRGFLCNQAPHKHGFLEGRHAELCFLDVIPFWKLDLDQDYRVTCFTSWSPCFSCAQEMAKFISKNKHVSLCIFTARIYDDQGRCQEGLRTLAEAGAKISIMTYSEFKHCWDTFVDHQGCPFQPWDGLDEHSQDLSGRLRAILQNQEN
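HeLa cells stably expressing Vif and C-terminally eYFP-tagged A3G, seeded overnight at 37 deg C, then exposed to compound by pintool overnight at 37 deg C. Rise in yellow fluorescence (Ex 488/Em 500-530, Acumen) marks blocked Vif-driven A3G degradation.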
Vif-A3F inh = qHTS for Inhibitors of Vif-A3F Interactions: qHTS; HeLa A3F-eYFP + Vif (tagged APOBEC3F with the HIV-1 protein that degrades it), YFP fluorescence increase; Potency, µM (titrated, usually from 46.1 µM), without a hit: at the top dose activity, negative = active; 0.2% of 390,000 active; AID 602313, 2012; further: % of control where 0% means no effect; nearly all actives have a fitted effect of over 65% in size
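Fluorescence increase (Ex 488/Em 500-530) after overnight compound treatment at 37 deg C flags inhibition of Vif-driven A3F-eYFP loss in stable HeLa A3F-eYFP/Vif cells seeded overnight beforehand.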
Epigenetic derep = Quantitative High-Throughput Screen for Regulators of Epigenetic Control; Potency, µM (titrated, usually from 53.9 µM), for inactives: at the top dose GFP activation, actives largely listed as activators; AID 1865, 2009; 0.2% of 280,000 active; murine LDR cells, GFP reporter derepression, 30 h; further: % of control where 0% means no effect; nearly all actives have a fitted effect of over 60% in size
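Reporter derepression read as number of fluorescent GFP-positive objects, 20-120 um in size, counted by laser-scanning cytometer. Mouse LDR line with an epigenetically silenced CMV-GFP locus; compound incubation 30 h, 37 C.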
PINK1 expr mod = A Quantitative High throughput Screen to Identify Chemical Modulators of PINK1 Expression; PINK1 immunofluorescence, high-content cytometry, 24 h; Potency, µM (top dose mostly 76.6 µM), for the others: top-dose activation (PINK1 increase), usual class: activators; 0.2% of 410,000 active; AID 624263, 2012; active means well fitted activation curve with a large enough effect; inconclusive means small, poorly fitted or top-dose-only effect; cell line not stated here; further: % of control where 0% means no effect; nearly all actives have a fitted effect of over 65% in size
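PINK1 protein, normally rapidly degraded, was detected by immunofluorescence after 24 hour compound treatment of a stable cell line. Titration data (5 concentrations) came from laser-scanning cytometry, with CCCP-treated wells as controls.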
* marks the source's active call; other numbers are inactive results; u = inconclusive; x = no result shown; ! = not active in a repeat; [ ] = remark or other dose. Sampled rows, rich in hits. Any-hit rate of the full collection: about 0.52%. Unless noted, the call rests on the fitted dose curve; in most records, active means well fitted curve in the direction sought with a large enough effect; inconclusive means small, poorly fitted or top-dose-only effect, or another doubt; inactive means no such curve, though single readings can be large; an effect the other way counts as inactive or inconclusive. Potency means the concentration at half of the fitted maximal effect.

SMILES	Vif-A3G inh	Vif-A3F inh	Epigenetic derep	PINK1 expr mod
S=C(NC1CCCCC1)N(CCc1ccccc1)CCc1ccccc1	-1%	7.1µM*	-1%	4%
O=[N+]([O-])c1ccc(Oc2cccc3cccnc23)c([N+](=O)[O-])c1	10µM*	u	13µM*	6%
Cc1c(/C=N/NC(=O)c2ccccc2O)c2ccccn2c1C(=O)c1ccc(F)cc1	-3%	-37%	-2%	28µM*
Cc1ccc(-n2nc3c(SCCN4CCOCC4)nnc(C)c3c2C)cc1	u	25µM*	0%	4%
O=C(NCC1Cc2cccc(-c3cnccn3)c2O1)c1ccc2c(c1)OCCO2 (stereo not given)	x	x	x	0%
COc1cc(C(=O)Nc2sc3c(c2C#N)CCN(C(C)=O)C3)cc(OC)c1OC	u	-4%	0%	14%
O=C(O)c1cccc(-c2ccc(/C=N/Nc3ccc([N+](=O)[O-])cc3)o2)c1	u	22µM*	5%	-1%
Cc1cc(N2CCC(C)CC2)nc(NCc2ccccc2)n1	2%	-7%	3%	35µM*
Cn1c(CC(=O)Nc2ccc(Cl)c(Cl)c2)n[nH]c1=S	-8%	14%	0%	0%
Cn1cnnc1Sc1nc2ccccc2nc1NS(=O)(=O)c1ccccc1	-2%	u	2%	-2%[38.3 µM]
CN(C)c1cccc(C(=O)NCC2Cc3cccc(-c4cncnc4)c3O2)c1 (stereo not given)	x	x	x	0%
Cc1ccc(/C=C2\SC(=S)N(CCCC(=O)Nc3cc(C)on3)C2=O)cc1	5%	2%	x	-1%
Cc1cc(NC(=O)N2CC=C(c3c[nH]c4ccccc34)CC2)ccc1Br	u	22µM*	u	1%
O=C1S/C(=C\c2ccc(N3CCOCC3)o2)C(=O)N1c1ccccc1	4.5µM*	u	14µM*	u
Cc1ccc2ccc3cc(C(=O)Nc4ccc(C)c(F)c4)nc3c2[nH]1	13µM*	u	8%	0%
Clc1ccc(C2=C3CCCCn4c(-c5ccccc5)c[n+](c43)C2)cc1	-10%	-8%	1%	16µM*
CCCCn1c(NC(=O)c2ccccc2Cl)c(C#N)c2nc3ccccc3nc21	u	u	-1%	40µM*
O=S(=O)(NCc1nnc2n1CCN(Cc1ccccc1Cl)CC2)c1ccccc1	x	x	x	0%
Cc1ccccc1CN1c2ccccc2-c2nc(SCC(=O)NCCc3ccccc3)ncc2S1(=O)=O	-2%	0%	22µM*	3%
CC(C)CN(c1ccccc1)S(=O)(=O)c1nnc(NC(=O)C2CCCCC2)s1	5%	1%	28µM*	-1%
CCOC(=O)c1c(NC(=O)CSc2nc3ccc(OC)cc3[nH]2)sc2c1CC(C)(C)NC2(C)C	u	25µM*	x	-1%
CC(NC(=O)c1cc2ccccc2o1)c1ccccc1 (stereo not given)	0%	-5%	16µM*!	0%
CC(C)c1c(C#N)c(N)nc(SCC(=O)c2cc3ccccc3oc2=O)c1C#N	-6%	0%	16%	u
C[C@]12CCC[C@H](O1)c1c(cc3c(c1O)C(=O)c1c(O)cc(O)cc1C3=O)O2	5.6µM*	8.9µM*	x	u
Cc1cnc(C)c(-c2cccc3c2OC(CNC(=O)C[C@@H]2C[C@@H](C)NC(=S)N2)C3)n1 (stereo not given in full)	x	x	x	0%
SMILES	Vif-A3G inh	Vif-A3F inh	Epigenetic derep	PINK1 expr mod
CC1(C)CC(=O)C(C=Nc2cc(C(=O)c3ccccc3)ccc2N)=C(O)C1	-23%	28µM*	8%	3%
CN(C)c1ccc(/C=C/c2cc[n+]([O-])cc2)cc1	x	x	0%	x
Cc1ccccc1Nc1sc(C(=O)c2ccccc2)c(N)c1C(=O)NCc1ccc(Cl)cc1	-12%	-9%	-1%	16µM*
Cc1cc(NC(=O)CSc2nc3c(C)ccc(C)c3cc2C#N)no1	-12%	u	x	1%
CCOC(=O)C1CCN(Cc2ccc(O)c3ncccc23)CC1	-13%	-4%	5.6µM*	25µM*
O=C(Oc1cccc2cccnc12)c1ccco1	u	-7%	u	-1%
COc1ccc(N2CCN(C(=O)c3ccc(Cn4nc(C)c([N+](=O)[O-])c4C)o3)CC2)cc1	-12%	-25%	x	1%
COc1ccc(C(=O)NCC2Cc3cccc(-c4cncnc4)c3O2)c(OC)c1OC (stereo not given)	x	x	x	-1%

Screening data: PubChem, National Center for Advancing Translational Sciences (NCATS)
